An excerpt weighted towards active compounds, which were near 11% of everything screened.
hNpr1 antagonist: antagonists of human natriuretic peptide receptor Npr1; P16066; HEK293 hNpr1 GloSensor cGMP, ANP-stimulated luminescence; Potency, µM (series often up to 46.3 µM), inactives show at the top dose activity change, negative = inhibition, most hits filed as inhibitors; hit rate 1.6% among 76,000; calls by dose curve; note: nearly all actives have a fitted effect of over 60% in size
Target sequence (P16066 whole entry, looked up): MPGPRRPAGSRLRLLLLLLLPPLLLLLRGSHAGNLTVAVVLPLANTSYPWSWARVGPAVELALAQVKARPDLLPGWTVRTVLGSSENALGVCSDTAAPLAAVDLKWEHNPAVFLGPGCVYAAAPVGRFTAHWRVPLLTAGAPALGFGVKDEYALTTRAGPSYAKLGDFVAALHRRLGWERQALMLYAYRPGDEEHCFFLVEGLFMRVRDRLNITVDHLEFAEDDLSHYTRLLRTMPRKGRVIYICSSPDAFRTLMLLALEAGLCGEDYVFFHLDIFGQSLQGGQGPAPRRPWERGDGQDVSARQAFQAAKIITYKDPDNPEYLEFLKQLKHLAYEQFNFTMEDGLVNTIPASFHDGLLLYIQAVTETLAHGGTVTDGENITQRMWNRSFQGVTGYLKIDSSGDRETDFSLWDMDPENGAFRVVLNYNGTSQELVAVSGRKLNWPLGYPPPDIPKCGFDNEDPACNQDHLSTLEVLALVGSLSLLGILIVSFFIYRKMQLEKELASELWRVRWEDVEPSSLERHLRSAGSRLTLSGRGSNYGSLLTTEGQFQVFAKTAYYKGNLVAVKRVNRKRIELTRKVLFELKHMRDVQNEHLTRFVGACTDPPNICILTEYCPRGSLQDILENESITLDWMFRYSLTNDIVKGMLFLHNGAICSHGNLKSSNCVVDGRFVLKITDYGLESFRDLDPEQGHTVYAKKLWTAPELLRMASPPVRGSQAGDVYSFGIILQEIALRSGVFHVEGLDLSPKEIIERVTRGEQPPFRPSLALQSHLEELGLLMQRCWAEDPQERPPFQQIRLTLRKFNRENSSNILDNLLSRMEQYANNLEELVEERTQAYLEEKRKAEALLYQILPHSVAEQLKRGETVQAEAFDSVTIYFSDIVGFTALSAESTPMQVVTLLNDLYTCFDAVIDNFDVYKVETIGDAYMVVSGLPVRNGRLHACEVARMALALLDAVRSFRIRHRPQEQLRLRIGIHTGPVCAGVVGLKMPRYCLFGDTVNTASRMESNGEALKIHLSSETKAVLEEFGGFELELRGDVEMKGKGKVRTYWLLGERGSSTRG
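HEK293 cells stably expressing human Npr1 and cGMP GloSensor pGS-40F, loaded 2 h with 2% GloSensor reagent, given compound 30 min at room temperature. Luminescence read before and 20 min after 0.1 nM hNppA.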
FLuc inh: inhibitors of firefly (Photinus pyralis) luciferase; Potency, µM (titrated, usually from 115 µM), hits mostly inhibitors; P08659; hit rate 2.5% among 76,000; purified P. pyralis luciferase, luminescence, biochemical; note: nearly all actives have a fitted effect of over 65% in size
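Biochemical qHTS: compound (6-point titration) added to 10uM D-luciferin plus 10uM ATP in Tris acetate pH 7.5 buffer with Mg, Tween-20 and BSA, then purified enzyme at 10nM; light output imaged.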
3T3 cytotox: cytotoxic compounds in NIH 3T3 cells. hit rate 4.3% among 94,000. NIH 3T3 viability, CellTiter-Glo ATP luminescence, 48-72 h. Potency, µM (titrated, usually from 96.7 µM), inactives show top-dose activity change, negative = cytotoxicity, most hits filed as inhibitors; note: nearly all actives have a fitted effect of over 55% in size
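Cytotoxicity is measured as loss of cellular ATP: NIH 3T3 cells (400/well) are exposed to compound for 48 or 72 hr at 37 °C, then CellTiter-Glo luminescence is imaged after 10 min at room temperature.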
HEK293 tox: HEK 293 cell cytotoxicity; hit rate 6.6% among 94,000; HEK 293 viability, ATP luminescence (CellTiter-Glo), 48-72 h; Potency, µM (titrated, usually from 115 µM), for inactives: at the top dose activity change, negative = cytotoxicity, most hits filed as inhibitors; note: nearly all actives have a fitted effect of over 60% in size
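Cytotoxicity was scored by loss of ATP-coupled luminescence (CellTiter-Glo) in HEK 293 cells. Compound treatment ran 48 or 72 hr at 37 degree Celsius, 5% CO2, 95% humidity.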
Starred values were filed as active, the others as inactive; i = inactive; u = inconclusive; x = no result given; [ ] = dose if it differs, or a comment. Unless noted, calls come from the whole dose curve; as a rule, active = well fitted curve in the direction sought with a large enough effect; inconclusive = small, poorly fitted or top-dose-only effect, or another doubt; inactive = no such curve, though single readings can be large; an effect the other way counts as inactive or inconclusive. % is set by controls: 0 for no effect and ±100 for the full control effect; potency is the fitted concentration of half-maximal effect.

SMILES | hNpr1 antagonist | FLuc inh | 3T3 cytotox | HEK293 tox
CC(C)CCNC(=O)c1ccc(-c2ccc(N3CCSCC3)nc2)cc1 | -6.5% | u | i | -28.5%
COc1ccccc1-c1ccc(CN2CCCCC2C(=O)NC(C)C)cc1 (stereo not given) | x | x | u | 79.4µM*
Cc1ccccc1CN1Cc2nc(-c3ccc4c(c3)OCO4)ccc2OCC1=O | -20.9%[70.6 µM] | i | u | 35.5µM*
COCCNc1ncc(-c2ccc([S+](C)(=O)[O-])cc2)c2c1OCC2 | -0.4%[70.6 µM] | i | u | -17.4%[172 µM]
CN1Cc2nc(NCc3ccccc3)ccc2OCC1=O | u | i | u | u
Cc1ccc(-c2ccc3nnc(CNC(=O)c4cc(F)ccc4Cl)n3n2)cc1 | -0.4% | i | u | 31.6µM*
CCOc1ccc(Cc2nc(C3CC(=O)N(C4CCCCC4)C3)no2)cc1 (stereo not given) | -3.2% | i | -25.1% | u
O=c1c2nc(NCc3ccccc3)ccc2ncn1Cc1ccccc1 | 2.4%[70.6 µM] | i | 35.5µM* | u
O=C(NC1C[C@H]2CC[C@@H](C1)N2C(=O)C1CCCC1)c1ccc(F)cc1 (stereo not given in full) | x | x | -16.9% | 1.9%
COc1cccc(C(=O)N2CCC(N3C[C@H](O)C[C@H]3C(=O)N3CC=C(c4ccccc4)CC3)CC2)c1 | -3.0% | i | -27.9% | 79.4µM*
COc1ccc(CC(=O)N2C[C@@H]3CCCN4CCC[C@@H]([C@H]34)[C@H]2CCCC(=O)NCC2CC2)cc1 | x | x | -30.9% | -35.9%
COc1ccc(CN2CC(O)CN(C(=O)c3cccc(C(F)(F)F)c3)CC2=O)cc1 (stereo not given) | x | x | -25.0% | u
COc1cccc(Nc2ncc3c(n2)C(C)(C(=O)NCCc2ccccn2)CC3)c1 (stereo not given) | -2.2%[70.6 µM] | i | u | 100µM*
Cc1cccc(C(C(=O)N2CCC(CCn3ccnc3C)CC2)N(C)C)c1 (stereo not given) | -0.9% | i | u | u
O=C([C@@H]1C[C@H](F)CN1S(=O)(=O)Cc1ccc(Cl)cc1)N1CCc2ccccc2C1 | u | i | 15.8µM* | u
Cc1nn2c(c1-c1ccccc1OCc1ccccc1)N(C(=O)C(C)C)CCC2 | -1.0%[70.6 µM] | i | 89.1µM* | 31.6µM*
NC(=O)C1CCN(C(=O)CC(c2ccccc2)c2cccc(Cl)c2)CC1 (stereo not given) | -12.2% | i | i | 2.9%
COc1cccc(CCC2CCCN(C(=O)c3ccc(OC)o3)C2)c1 (stereo not given) | -18.8% | i | u | 35.5µM*
Cc1cccc(CN2C[C@@H]3C(=O)N(CCN4CCc5ccccc5C4)C(=O)[C@@H]3C2)c1 | -2.8% | i | u | u
O=C(NCCOc1cccnc1)c1cn(Cc2cccc(C(F)(F)F)c2)nn1 | -1.4% | i | u | 28.2µM*
C=CCNC(=O)OC1CN(CC=C)C(=O)CN([S+](=O)([O-])c2cccs2)C1 (stereo not given) | x | x | u | -18.1%
c1cncc(Nc2cc3c(cn2)CN(CC2CCCCC2)CCN3)c1 | 5.7%[70.6 µM] | u | u | u
Cc1nc2scc(CC(=O)NCC(C)C)n2c(=O)c1-c1cc(C)n(-c2ccc(C(C)C)cc2)n1 | -11.3% | u | u | 79.4µM*
O=C(c1ccc(C(F)(F)F)cc1)N1CCCN(c2ccnc3ccnn23)CC1 | x | x | u | 22.4µM*
CCn1cnnc1-c1nn(C)c2c1CN(C(=O)CCC1CCCC1)CC2 | -2.9% | i | -0.4% | -17.4%
SMILES | hNpr1 antagonist | FLuc inh | 3T3 cytotox | HEK293 tox
COc1ccc(-c2nn(-c3ccccc3)cc2CN2CCCC(C#N)C2)c(F)c1 (stereo not given) | 4.6% | i | -3.3% | u
O=C(NCc1ccccc1Cl)C1CCCN(Cc2cccc(-c3ccsc3)c2)C1 (stereo not given) | x | x | 12.6µM* | 22.4µM*
Cc1ccc(-c2ccc3c(n2)CN(C)C(=O)CO3)cc1 | u | 89.1µM* | u | u
O=C(NCc1ccccn1)C1CCCN(c2ccnc3ccnn23)C1 (stereo not given) | x | x | u | -21.3%
CN1CC(=O)N(c2ccc(Cl)cc2)Cc2c(NCC(C)(C)C)ncnc21 | 10.9% | i | u | u
COCC(=O)N[C@H]1CO[C@H]2[C@@H]1OC[C@@H]2Nc1nccc(-c2cccc(F)c2)n1 | 2.6%[70.6 µM] | i | u | 100µM*
O=C(c1ccc2c(c1)OCO2)N1CCCN(c2cc(-c3ccc(Cl)cc3)[nH]n2)CC1 | -29.5% | i | u | u
CN(C)c1ccc(C(=O)N2CCC(Cc3nc(-c4cnccn4)no3)CC2)cc1 | -12.2% | i | -28.4% | -6.9%
CCN(C(=O)CN1C(=O)NC(c2ccccc2Cl)C2=C1COC2=O)c1cccc(C)c1 (stereo not given) | 3.3% | i | u | u
O=C(Nc1cccc(C(F)(F)F)c1)N[C@H]1[C@H](O)[C@@H](N2CCC(Cc3ccccc3)CC2)[C@@H]2OC[C@H]1O2 | -20.9% | i | 35.5µM* | u
COC(=O)[C@@H]1Cc2ncn(Cc3ccc(Cl)cc3)c2CN1C(=O)c1ccc(C#N)cc1 | 3.9%[70.6 µM] | i | u | -9.3%[172 µM]
CCc1ccc(S(=O)(=O)N2CCC(OC3CCN(Cc4ccccc4)CC3)CC2)cc1 | -0.7% | i | 35.5µM* | u
COc1ccc(C)cc1NC(=O)N1CCCC1c1nncn1C1CCCC1 (stereo not given) | -2.4% | i | 31.6µM* | 5.8%
CC1=Nc2cc(C(=O)NCCCN(C)C)ccc2Sc2ccc(F)cc21 | 1.8% | i | u | 50.1µM*
O[C@@H]1C[C@@H](c2nc(Cc3ccc(F)cc3Cl)no2)N(Cc2ccc(OC(F)(F)F)cc2)C1 | -12.2% | i | u | 39.8µM*
O=C(c1ccn(C(F)F)n1)N1CCc2nc(-c3ccc(Cl)cc3)[nH]c2C1 | -0.3% | u | u | 89.1µM*
COCCCNC(=O)CCN(CCC(C)C)C(=O)c1cc(C)oc1C | -2.9% | i | -6.6% | u
Cc1ccc(Cl)cc1NC(=O)Nc1cccc(-c2ccc(N3CCOCC3)nn2)c1 | -23.2% | 1µM* | -29.2% | u
O=S(=O)(Cc1noc([C@@H]2C[C@@H](O)CN2Cc2cc3ccccc3o2)n1)c1ccc(F)cc1 | -0.6% | i | -25.9% | u
Cc1ccc(C(=O)N2CCCCCCNC(=O)[C@@H]3C[C@@H](c4nc(Cc5ccccc5)no4)C[C@@H]32)s1 | 0.0% | i | u | 79.4µM*
COCCNC(=O)Cc1ccc(N(Cc2ccccc2)C(=O)c2ccco2)cc1 | 7.2% | i | -4.1% | -1.5%
COc1ccc(-c2nccc3c(=O)cc(N4CCOCC4)oc23)cc1OC | -1.0%[70.6 µM] | i | 10µM* | u
Cc1nn(-c2ccccc2)c2c1C(C)N(C1CCCN(C(=O)c3ccccc3Cl)C1)C2=O (stereo not given) | x | x | u | 39.8µM*
COCCNC(=O)c1coc(COc2ccc3c(c2)C(c2cccc(F)c2)N(C(=O)C2CC2)CC3)n1 (stereo not given) | -9.2% | i | u | u
CC(=O)N[C@@H]1C=C[C@@H](c2c(C)nn(-c3ccc(C)c(Cl)c3)c2C)C1 | u | u | 79.4µM* | u
Cc1cccc(C)c1-c1nnc2ccc(C(=O)NCCc3ccccc3F)cn12 | x | x | -12.4% | u
CN1CCC2(C1)CN(Cc1ccccc1)c1ccc(C(=O)NC3CCCCC3)cc12 (stereo not given) | -1.2%[70.6 µM] | i | u | 79.4µM*

High-throughput results deposited in PubChem BioAssay by National Center for Advancing Translational Sciences (NCATS).
